# Source: PubChem BioAssay (National Center for Advancing Translational Sciences (NCATS))
# Hits are enriched below; roughly 0.93% of the tested compounds scored in any of these assays.
# PKM2 act – qHTS Assay for Activators of Human Muscle isoform 2 Pyruvate Kinase. Pyruvate kinase PKM (Homo sapiens), P14618. purified PKM2, Kinase-Glo ATP luminescence, activation; response scale: 0% is enzyme alone, no compound. Potency, µM (highest dose often 57.5 µM), without a hit: at the top dose activation, usual class: activators. actives 0.34% (n = 260,000). AID 1631, 2009; active = well fitted activation curve with a large enough effect; inconclusive = small, poorly fitted or top-dose-only effect; inactive = no such curve, though single readings can be large or run the other way; also: potency is read from the fitted curve at half-maximal effect; nearly all actives have a fitted effect of over 55% in size
#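 Kinase-Glo luminescence reports ATP generated from ADP (0.1 mM) and PEP (0.5 mM) by purified hPK-M2 after 1 h at room temperature, pH 7.2 imidazole buffer; intermediate enzyme activity allows detecting inhibitors and activators.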
# MBNL1-CUG inh – qHTS Assay for Inhibitors of MBNL1-poly(CUG) RNA binding. Potency, µM (series often up to 57.5 µM), inactives show top-dose activity change, negative = inhibition, hits mostly inhibitors. AID 2675, 2010. Muscleblind-like protein 1 (Homo sapiens), Q9NR56. TR-FRET MBNL1-His/biotin-(CUG)12 binding, 665/545 ratio. actives 0.036% (n = 280,000); active = well fitted inhibition curve with a large enough effect in the signal ratio, with a control signal flat, not every such curve was filed as active; inconclusive = small, poorly fitted or top-dose-only effect, or effect the other way, or a change in a side signal; inactive = no such curve, though single readings can be large or run the other way; the % refers to the signal ratio; also: potency is read from the fitted curve at half-maximal effect
#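 Ratiometric TR-FRET (665 over 545 nm, excitation 340 nm) tracks disruption of MBNL1-His/biotin-(CUG)12 complex after 60 min at room temperature, with compounds at 92 nM to 58 uM final.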
# Six1-Eya2 inh – qHTS Assay for Inhibitors of the Six1/Eya2 Interaction | Homeobox protein SIX1 (Homo sapiens) + Protein phosphatase EYA2 (Homo sapiens), … | AlphaScreen GST-Six1/His-Eya2 binding, biochemical; active compounds read low | activity change, % (no concentration beside the values) | actives 0.56% (n = 360,000)
# Target sequence (O00167 whole entry, looked up): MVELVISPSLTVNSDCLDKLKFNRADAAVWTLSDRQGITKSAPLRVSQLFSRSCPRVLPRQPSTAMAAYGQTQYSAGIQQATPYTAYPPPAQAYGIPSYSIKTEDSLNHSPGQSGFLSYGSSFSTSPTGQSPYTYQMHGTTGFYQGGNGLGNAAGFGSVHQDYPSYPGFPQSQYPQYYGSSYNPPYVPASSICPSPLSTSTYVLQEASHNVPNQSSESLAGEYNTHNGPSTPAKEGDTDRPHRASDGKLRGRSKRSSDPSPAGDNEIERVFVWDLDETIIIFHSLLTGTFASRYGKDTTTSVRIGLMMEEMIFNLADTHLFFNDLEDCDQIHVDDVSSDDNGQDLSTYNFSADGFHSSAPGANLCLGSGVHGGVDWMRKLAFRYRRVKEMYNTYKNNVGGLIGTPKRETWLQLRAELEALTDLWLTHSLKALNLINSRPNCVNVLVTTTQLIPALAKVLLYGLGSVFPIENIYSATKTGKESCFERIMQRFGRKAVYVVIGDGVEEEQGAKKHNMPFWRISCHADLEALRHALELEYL
# Target sequence (Q15475 whole entry, looked up): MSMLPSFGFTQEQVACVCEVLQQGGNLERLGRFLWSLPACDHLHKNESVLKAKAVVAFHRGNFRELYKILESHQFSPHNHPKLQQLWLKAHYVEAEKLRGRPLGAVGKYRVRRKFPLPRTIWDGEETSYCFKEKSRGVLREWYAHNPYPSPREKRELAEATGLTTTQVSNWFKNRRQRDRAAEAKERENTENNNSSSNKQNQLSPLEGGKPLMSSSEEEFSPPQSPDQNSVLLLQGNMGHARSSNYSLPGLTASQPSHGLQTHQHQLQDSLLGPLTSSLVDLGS
#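 Compounds are tested against tagged Six1 and Eya2 proteins bridged by glutathione donor and nickel acceptor beads; after a one-hour incubation at 37 °C without light, AlphaScreen emission is recorded.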
# CtBP-E1A inh – qHTS Assay for Inhibitors of the CtBP/E1A Interaction | CtBP / adenovirus E1A interaction (AlphaScreen) | AlphaScreen GST-E1A/His-CtBP binding, 1536-well; active compounds read low | activity change, % (test concentration not listed) | actives 0.49% (n = 340,000)
#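 Steps: dispense buffer (Tris pH 8.0, NaCl 300 mM, TCEP 1 mM, BSA, Tween 20); add 5X protein mix (GST-E1A, His-CtBP, 125 nM each); pin 23 nL compound; 2 h at 37 °C, dark; add 5X beads (50 ug/mL); 1 h; read.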
# * = called active by the depositor; u = inconclusive; x = not tested or not shown; [ ] = remark or other dose. Rule as the data show it, unless noted: active = activity change below about -65%; inconclusive = mostly about -30% to -63%; inactive = weaker than that. % is scaled to controls: 0 for no effect and ±100 for the full control effect.
SMILES,PKM2 act,MBNL1-CUG inh,Six1-Eya2 inh,CtBP-E1A inh
Cc1cc(NC(=O)CSc2nc3c(cc2C#N)CCC3)no1,2.5µM*,425%,-14,-3
Fc1cccc(Cl)c1C1SCc2nc3ccccc3n21 (configuration not stated),x,x,1,-23
CCc1nc(NCCc2ccccn2)c2nnn(Cc3ccccc3F)c2n1,25µM*,-10%,0,-1
O=C(c1ccc(Cn2cc(Br)cn2)cc1)N1CCN(c2ccccc2)CC1,4.5µM*,-7%,-10,-3
Cn1c(SCCCC(=O)c2ccc(F)cc2)nnc1-c1ccncc1,-12%,-10%,7,4
C[C@@H](C(=O)Nc1ccc2ccccc2c1)[C@H]1C[C@]1(C)[C@H](NC(=O)Oc1ccc(F)cc1)c1ccccc1,3%,x,x,x
c1ccc2[nH]c3cc4ncnc4cc3nc2c1,-6%,u,u,-73*
CSc1ccc(CNC(=O)C2CCC(=O)N(CCc3ccc(Cl)cc3)C2)cc1 (configuration not stated),x,x,-2,2
COC(=O)[C@@]1(Cc2ccccc2)[C@H]2c3cc(C(=O)N4CCCC4)n(CC4CC4)c3C[C@H]2CN1C(=O)c1ccccc1,0%,x,x,x
CCCCN1C(=O)C(CC(=O)NCc2cccc3ccccc23)CC(C(=O)N(C(C)C)C(C)C)=C1C (configuration not stated),x,x,-8,6
O=C1C(Nc2ccc(O)cc2)=C/C(=N/S(=O)(=O)c2cccs2)c2ccccc21,-26%,u,-77*,u
C[C@H]1CN([C@@H](C)CO)C(=O)c2cc(Br)cnc2O[C@H]1CN(C)C(=O)Cc1ccccn1,x,x,-1,5
CCCC/C=C/C(NC(=O)OCc1ccccc1Cl)c1ccccc1 (configuration not stated),1%,x,x,x
O=c1cnnc(N/N=C/c2ccccn2)[nH]1,-2%,-4%,-92*,-97*
COc1cc(/C=N/NC(=O)CN(Cc2ccco2)S(=O)(=O)c2ccccc2)ccc1O,2%,x,-82*,-92*
NC(=O)c1[nH]cnc1N=NN(CCO)Cc1ccccc1,x,x,-10,-3
COc1cc2c(cc1OC)C1O[C@](c3ccsc3)(C2)OC2=C1C(=O)OC1(CCCCC1)C2,-1%[11.5 µM],-8%[11.5 µM],x,x
COc1ccc(S(=O)(=O)N2CCCN(S(=O)(=O)c3ccc(OC)cc3C)CC2)c(C)c1,8.9µM*,-2%,-4,9
CCOc1ccc(NC(=O)c2cc(F)c(F)cc2Cl)cc1OCC,-2%,x,-6,-97*
CCCN1C(=O)S/C(=C\c2ccc(N3CCOCC3)o2)C1=O,3.5µM*,-11%,5,-6
COC(=O)CSC1=C(C#N)C(c2ccccc2F)CC(=O)N1 (configuration not stated),28µM*,3%,-2,0
COc1cccc(N=Nc2c(N)[nH]n3c(=O)c4c(nc23)CCCC4)c1,-1%,u,-71*,-16
Cc1[nH]c(-c2ccccn2)nc(=S)c1Cl,-7%,6%,u,u
CCOC(=O)[C@]12CCC=C1N(Cc1ccco1)C(=O)[C@H](CC(=O)NCc1cccc3ccccc13)C2,x,x,-12,0
CCN(CC)c1ccc(/C=N/NC(=O)c2ccco2)c(O)c1,-8%,u,-65*,u
SMILES,PKM2 act,MBNL1-CUG inh,Six1-Eya2 inh,CtBP-E1A inh
O=C(c1cc(-c2ccccc2)on1)N(Cc1cccnc1)C(c1ccccn1)c1nc2ccccc2[nH]1 (configuration not stated),x,x,5,-16
Cc1cccc(C)c1-n1nnnc1C(c1ccccc1OC(F)(F)F)N1CCN(C/C=C/c2ccccc2)CC1 (configuration not stated),x,x,-25,-19
COc1cccc(-c2cnc3c(NC=O)cc(-c4ccc(O)c(OC)c4)cn23)c1,x,x,u,-71*
C/C(N)=C(/C#N)C(=O)COC(=O)CSc1ccc2ccccc2c1,0%,6%,-5,-6
O=S(=O)(O)c1cccc2c(N=Nc3ccc(O)c4ncccc34)cccc12,x,u,32,-92*
COc1cc(/C=N/NC(=O)c2nc(-c3ccccc3)n(-c3ccccc3)n2)ccc1O,-6%,25%,u,u
